Results on 21 compounds are retold here after the antibiotic and cytotoxicity screens of Wong et al. (2023).

The whole screen tested about 39,000 compounds, of which about 3,300 (8.5%) were called active. This is one part of a sample in which actives are shown more often than they occur.

The test system of this assay is HepG2. Put plainly: cytotoxicity call (relative viability < 0.9). Particulars: 10 µM.
With `C[C@@H]1CN([C@@H](C)CO)C(=O)c2cc(NC(=O)CCCN(C)C)ccc2O[C@H]1CN(C)Cc1ccncc1`, the cytotoxicity call was “inactive”.

Turning to `Cl.OC(c1cc(C(F)(F)F)nc2c(C(F)(F)F)cccc12)C1CCCCN1` (stereo unspecified), the cytotoxicity call is “active”.

As for `O=C1/C(=C/c2cccs2)CCC/C1=C\c1cccs1`, the cytotoxicity call was “inactive”.

In the case of `Cc1noc(C)c1NC(=O)N(C)C[C@H]1OCCCC[C@H](C)Oc2ccc(NC(=O)NC3CCCCC3)cc2C(=O)N([C@@H](C)CO)C[C@@H]1C`, the cytotoxicity call was “inactive”.

Turning to `Cc1noc(C)c1NC(=O)N(C)C[C@@H]1Oc2ccc(NC(=O)c3ccncc3)cc2C(=O)N([C@@H](C)CO)C[C@H]1C`, the cytotoxicity call was “inactive”.

Turning to `COc1ccc(CN(C)C[C@H]2OCCCC[C@H](C)Oc3ccc(NC(=O)Nc4ccc(OC)cc4)cc3C(=O)N([C@@H](C)CO)C[C@@H]2C)cc1`, the cytotoxicity call was “active”.

`Cc1noc(C)c1S(=O)(=O)N(C)C[C@H]1Oc2ccc(NS(=O)(=O)c3cccs3)cc2CC(=O)N([C@@H](C)CO)C[C@H]1C`: the cytotoxicity call is “inactive”.

Regarding `C[C@@H]1CN([C@H](C)CO)C(=O)c2cc(NS(=O)(=O)c3cccs3)ccc2O[C@@H](C)CCCCO[C@@H]1CN(C)Cc1ccc(C(F)(F)F)cc1`, the cytotoxicity call is “inactive”.

As to `COc1cccc(C#Cc2ccc3c(c2)O[C@@H](CN(C)C(C)=O)[C@H](C)CN([C@H](C)CO)S3(=O)=O)c1`, the cytotoxicity call was “inactive”.

As to `O=C(C[C@H]1CC[C@H]2[C@@H](COC[C@H](O)CN2C(=O)Nc2ccc(Cl)c(Cl)c2)O1)NCc1ccc(Cl)c(Cl)c1`, the cytotoxicity call was “inactive”.

Turning to `C[C@H]1CN([C@@H](C)CO)C(=O)c2cc(NC(=O)C3CC3)ccc2O[C@H]1CN(C)Cc1ccc(-c2ccccc2)cc1`, the cytotoxicity call is “inactive”.

For the compound `COc1ccc(S(=O)(=O)Nc2ccc3c(c2)C(=O)N([C@@H](C)CO)C[C@@H](C)[C@H](CN(C)CC2CCCCC2)OCCCC[C@@H](C)O3)cc1`, the cytotoxicity call was “inactive”.

In the case of `C[C@@H]1CN([C@H](C)CO)C(=O)c2cc(NC(=O)CCC(F)(F)F)ccc2O[C@@H]1CN(C)Cc1ccc(Cl)c(Cl)c1`, the cytotoxicity call is “inactive”.

On to `CO[C@H]1CN(C)C(=O)c2cc(NC(=O)NC3CCCCC3)ccc2OC[C@@H](C)N(CCc2ccccc2)C[C@@H]1C`, for which the cytotoxicity call is “inactive”.

Take `O=C(C[C@@H]1CC[C@@H]2[C@H](COC[C@H](O)CN2S(=O)(=O)c2ccc(Cl)cc2)O1)NCCN1CCCCC1`: the cytotoxicity call is “inactive”.

For `C[C@@H]1CCCCO[C@H](CN(C)Cc2ccc3c(c2)OCO3)[C@H](C)CN([C@@H](C)CO)C(=O)c2cc(NS(=O)(=O)c3ccccc3)ccc2O1`, the cytotoxicity call is “active”.

Turning to `O=C(O)[C@H]1Cc2ccccc2CN1`, the cytotoxicity call is “inactive”.

As to `C[C@@H]1CN([C@H](C)CO)C(=O)c2cc(NC(=O)CCC(F)(F)F)ccc2O[C@@H](C)CCCCO[C@H]1CN(C)S(=O)(=O)c1cccs1`, the cytotoxicity call was “inactive”.

In the case of `COc1ccc(NC(=O)Nc2ccc3c(c2)C(=O)N([C@H](C)CO)C[C@@H](C)[C@@H](CN(C)CC2CCCCC2)OCCCC[C@H](C)O3)cc1`, the cytotoxicity call was “active”.

Take `Cc1ccc2c(=O)c3ccccc3n(CCCN)c2c1C`: the cytotoxicity call was “active”.

Consider `Cn1cc(-c2[nH]c3cc(NC(=O)[C@H](N)C4CCCCC4)cc4c3c2C=NNC4=O)cn1`, for which the cytotoxicity call was “active”.
